The values that follow come from PubChem BioAssay (NCATS).

Experiment [1] is described as follows: P-glycoprotein substrates identified in KB-8-5-11 adenocarcinoma cell line, qHTS therapeutic library screen (AID 1346987). Also: nearly all actives have a fitted effect of over 65% in size. Also: potency is read from the fitted curve at half-maximal effect. As to activity change, negative = cytotoxicity: series mostly up to about 44 µM. An outline of the steps:
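Compounds are pinned in dose-response onto KB-8-5-11 cells (500 cells/well, colchicine-free medium) and left 72 h at 37 degree C. CellTiter-Glo luminescence then yields AC50 values.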
Background: Quantitative high-throughput screening tests each substance at several concentrations.

Experiment [2] is described as follows: NS1 protein of Zika virus - qHTS assay to identify small molecule inhibitors in human HEK 293 cells (AID 1347053). Also: series mostly up to about 46 µM; nearly all actives have a fitted effect of over 55% in size. An outline of the steps: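 Compound-treated (1 h pre-infection) HEK 293 cells infected with ZIKV MR766, MOI = 0.5; after 24 h at 37 C, NS1 read by TR-FRET; data normalized to uninfected and infected controls.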
Experiment [3] is described as follows: qHTS of pediatric cancer cell lines to identify multiple opportunities for drug repurposing: Primary screen for TC32 cells (AID 1347089). Also: nearly all actives have a fitted effect of over 60% in size. An outline of the steps: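 In the primary qHTS, MIPE compounds were tested at 11 concentrations (0.78 nM to 46 µM) and NPC compounds at 8 (0.59 nM to 46 µM) on TC32 cells for 48 h. CellTiter-Glo luminescence gave viability.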

Experiment [4] in a line: qHTS of pediatric cancer cell lines to identify multiple opportunities for drug repurposing: Primary screen for DAOY cells (AID 1347090). Also: series mostly up to about 46 µM; nearly all actives have a fitted effect of over 55% in size. An outline of the steps:
(§1)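 Viability measured as metabolically active cells via CellTiter-Glo luminescence following 48 hours of compound exposure, 11-point dilutions in confirmatory testing. 500-1,000 cells/well plated 5 hours before dosing; controls were DMSO and 2.3 µM bortezomib.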

Experiment [5] can be described thus: qHTS of pediatric cancer cell lines to identify multiple opportunities for drug repurposing: Primary screen for SJ-GBM2 cells (AID 1347091). An outline of the steps: as §1
Experiment [6] can be described thus: qHTS of pediatric cancer cell lines to identify multiple opportunities for drug repurposing: Primary screen for A673 cells (AID 1347092). Also: nearly all actives have a fitted effect of over 45% in size. An outline of the steps:
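48 h compound exposure, A673, 500-1,000 cells/well, 37 degrees C/5% CO2. MIPE: 11-point, 0.78 nM-46 µM; NPC: 8-point, 0.59 nM-46 µM (final). Readout CellTiter-Glo luminescence after 15 min RT.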

Experiment [7] can be described thus: qHTS of pediatric cancer cell lines to identify multiple opportunities for drug repurposing: Primary screen for SK-N-MC cells (AID 1347093). Also: series mostly up to about 46 µM. An outline of the steps:
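Metabolically active cells were quantified by ATP-dependent luminescence (CellTiter-Glo, 15 min at room temperature) following 48 h treatment. Cells had been plated at 500-1,000 per well and settled for 5 h beforehand.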

A short description of experiment [8]: qHTS of pediatric cancer cell lines to identify multiple opportunities for drug repurposing: Primary screen for BT-37 cells (AID 1347094). Also: series mostly up to about 57 µM. The gist of the method:
(§2)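 Quantitative HTS format: each compound titrated (MIPE 11 points from 0.78 nM, NPC 8 points from 0.59 nM) onto cells plated 5 hours earlier. After 48 h at 37 degrees C, CellTiter-Glo luminescence was recorded.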

A short description of experiment [9]: qHTS of pediatric cancer cell lines to identify multiple opportunities for drug repurposing: Primary screen for NB-EBc1 cells (AID 1347095). The gist of the method: as §2
A short description of experiment [10]: qHTS of pediatric cancer cell lines to identify multiple opportunities for drug repurposing: Primary screen for U-2 OS cells (AID 1347096). Also: nearly all actives have a fitted effect of over 50% in size. An outline of the steps: (§3)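 Viability after 48 h compound treatment at 37C, 500-1,000 cells/well, read as ATP luminescence with CellTiter-Glo. Primary screens used 11-point (MIPE, 0.78 nM-46 µM) or 8-point (NPC, 0.59 nM-46 µM) final concentrations; follow-up screens used 11-point dilutions.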

Experiment [11] can be described thus: qHTS of pediatric cancer cell lines to identify multiple opportunities for drug repurposing: Primary screen for Saos-2 cells (AID 1347097). Also: nearly all actives have a fitted effect of over 40% in size. The gist of the method:
as §2

A short description of experiment [12]: qHTS of pediatric cancer cell lines to identify multiple opportunities for drug repurposing: Primary screen for SK-N-SH cells (AID 1347098).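 Also: DMSO served as neutral control and bortezomib at 2.3 µM as positive control; nearly all actives have a fitted effect of over 65% in size.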 The gist of the method: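 Cells (500-1,000/well) rested 5 h, then received compounds for 48 h; metabolically active cells were measured by CellTiter-Glo luminescence. Final concentrations spanned up to 46 µM (MIPE, 11-point) or 0.59 nM-46 µM (NPC, 8-point) in primary screens, 11-point in follow-ups.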

A short description of experiment [13]: qHTS of pediatric cancer cell lines to identify multiple opportunities for drug repurposing: Primary screen for NB1643 cells (AID 1347099). Also: nearly all actives have a fitted effect of over 50% in size. The gist of the method: as §2
Experiment [14] in a line: qHTS of pediatric cancer cell lines to identify multiple opportunities for drug repurposing: Primary screen for LAN-5 cells (AID 1347100). An outline of the steps:
as §3

Molecules are shown by their SMILES. Results filed as inconclusive are left out. A call without a number means that no potency is given here. A number with no mark means an inactive call. Active and inactive are the calls of the source. Calls follow the shape of the dose curve; as a rule, active = well fitted curve in the direction sought with a large enough effect; inconclusive = small, poorly fitted or top-dose-only effect, or another doubt; inactive = no such curve, though single readings can be large; an effect the other way counts as inactive or inconclusive.

On to `OC[C@H]1O[C@@H](Oc2ccc(O)c3cccc(O)c23)[C@H](O)[C@@H](O)[C@@H]1O`, for which the Potency result in experiment [1] is “inactive”.

Consider `O=C(Nc1cccc(C(F)(F)F)c1)c1cc(Br)cc(Br)c1O`, for which the Potency in experiment [1] is 1.3 µM (active).

Consider `C=C1C(=O)OC2/C=C(\C)CC/C=C(\C(=O)O)CC/C=C(\C)CCC12` (stereo not drawn), for which, in experiment [1], the Potency result was “inactive”.

Turning to `O=C(c1ccccn1)c1cnn2c(-c3ccncc3)ccnc12`, the Potency result in [1] was “inactive”.

As to `C=C1CC[C@@H]2[C@](C)(CC[C@H](O)[C@@]2(C)CCC=C(C)C)[C@@H]1Cc1c[nH]c2ccccc12`, the Potency result in experiment [1] was “inactive”.

For the compound `CC(/C=C/C1(O)C(C)CC(O)CC1(C)C)OC1OC(CO)C(O)C(O)C1O` (stereo not drawn), the Potency entry in [1] is “inactive”.

In the case of `CC(=O)OC(C)OC(=O)C(C)c1ccc(-c2ccccc2)c(F)c1` (stereo not drawn), the Potency result in experiment [1] is “inactive”. For the same compound, the compound was classed as inactive in experiment [2], in experiment [3], in experiment [4], in experiment [5], in experiment [6] and in experiment [7]. Further, the compound was classed as inactive in experiment [8], in [9], in [10], in experiment [11], in experiment [12] and in experiment [13]. Moreover, the compound was called inactive in [14].

Consider `C=CC1(C)C=C2C(O)CC3C(C)(C(=O)O)CCCC3(C)C2CC1` (stereo not drawn), for which, in experiment [1], the Potency result is “inactive”.

In the case of `C=C(C)[C@@H](C)[C@H]1O[C@]23C[C@]4(CO2)C(CCC2[C@@]5(C)CC[C@H](O[C@@H]6OC[C@H](O)[C@H](O[C@@H]7O[C@H](CO)[C@@H](O)[C@H](O)[C@H]7O)[C@H]6O[C@@H]6O[C@@H](CO)[C@H](O)[C@H]6O)C(C)(C)C5CC[C@]24C)C3[C@@](C)(O)[C@@H]1OC(C)=O` (stereo partly drawn), in experiment [1], the activity change, negative = cytotoxicity is 4.3% [at 9.29 µM].

On to `C[C@@H]1O[C@@H](O[C@@H]2[C@@H](O)[C@H](O[C@@H]3[C@@H](O)[C@@H](O)[C@H](O[C@H]4[C@H](OC(=O)[C@]56CCC(C)(C)C[C@H]5C5=CCC7[C@@]8(C)C[C@H](O)[C@H](O[C@@H]9O[C@@H](C)[C@H](O)[C@@H](O)[C@H]9O)[C@@](C)(CO)C8CC[C@@]7(C)[C@]5(C)C[C@H]6O)O[C@H](C)[C@H](O)[C@@H]4O)O[C@H]3C)OC[C@H]2O)[C@H](O)[C@H](O)[C@H]1O` (stereo partly drawn), for which, in [1], the activity change, negative = cytotoxicity was 4.66% [at 9.29 µM].

Turning to `O=C1NC(=Nc2ccccc2F)S/C1=C\c1ccc(C(=O)O)cc1`, the Potency result in experiment [1] was “inactive”.

Consider `C[C@@H]1CC[C@]2(C(=O)O)CC[C@]3(C)C(=CCC4[C@]5(C)C(CC[C@]43C)C(C)(C)[C@@H](O)[C@H](O)[C@@H]5O)C2[C@]1(C)O` (stereo partly drawn), for which, in [1], the Potency result was “inactive”.

Take `C=C(C)C(=O)O[C@H]1C[C@@](C)(OC(C)=O)[C@@]2(O)CC[C@@](C)(O)[C@H](OC(C)=O)[C@@]23OC(=O)C(COC)=C13`: in experiment [1], the Potency entry is “inactive”.

Consider `O=C(O)c1ccc(CCCc2ccc(OCCc3ccc(F)cc3)cc2)o1`, for which the Potency result in experiment [1] was “inactive”.

For `CC(C)CC(=O)n1cc(C(N)=O)c(=O)cc1C(O)c1ccccc1` (stereo not drawn), in [1], the Potency result is “inactive”.

In the case of `CC(C)[C@@H](C)/C=C/[C@@H](C)[C@H]1CC[C@H]2C3=CC=C4C[C@@H](O)CC[C@]4(C)[C@H]3CC[C@]12C`, the Potency entry in experiment [1] is “inactive”.

In the case of `FC(F)(F)c1cc(C(F)(F)F)c2ccc3nc(-c4nnco4)cn3c2n1`, in [1], the Potency result is “inactive”.

As for `C=C1[C@@H]2CC[C@@]3(C)[C@H](c4ccoc4)OC(=O)C[C@]13O[C@H]1CC(=O)C(C)(C)[C@H](CC(=O)OC)[C@]12C`, in experiment [1], the Potency entry is “inactive”.

With `C=CC(C)(O)CO[C@@H]1O[C@H](CO)[C@@H](O)[C@H](O)[C@H]1O` (stereo partly drawn), in experiment [1], the Potency result was “inactive”.

As for `CCCC(=O)Nc1ncnc2c1ncn2[C@@H]1O[C@@H]2COP(=O)(O)O[C@H]2[C@H]1OC(=O)CCC`, the Potency result in experiment [1] was “inactive”.
